Cycloheximide cs: counter-screen for Shiga toxin inhibitors: cycloheximide protein synthesis inhibition; cell reporter, cycloheximide protein synthesis inhibition counterscreen; max response, %; 12% of 300,000 active; AID 2314; in the data active means max response mostly above about 13%, no sharp cut-off; inactive means mostly below about 14%; further: read at 38.3 µM for the half of the compounds with a filed dose
Shiga toxin inh: inhibitors of Shiga toxin in Vero cells | 9.2% of 290,000 active | inhibition, % at 38.7 µM | Vero cells, Shiga toxin protein synthesis inhibition reporter | AID 2315; in the data active means inhibition mostly above about 28%, no sharp cut-off; inactive means mostly below about 43%
FMDV inh: antivirals against foot and mouth disease virus. 1.2% of 410,000 active. Potency, µM (highest dose often 57.9 µM), most hits filed as inhibitors. AID 1159524. FMDV antiviral cell-based qHTS; calls by dose curve; tested in HEK293T cells; further: read-out not given here; nearly all actives have a fitted effect of over 45% in size
Sm TGR inh: blocks Schistosoma mansoni thioredoxin glutathione reductase; purified TGR, DTNB reduction, TNB absorbance 405 nm; Potency, µM (top dose mostly 114 µM), most hits filed as inhibitors; 3% of 360,000 active; AID 485364; active means well fitted inhibition curve with a large enough effect; inconclusive means small, poorly fitted or top-dose-only effect; inactive means no such curve, though single readings can be large or run the other way; further: nearly all actives have a fitted effect of over 60% in size
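Kinetic colorimetric format: TGR-catalysed, NADPH-driven DTNB reduction monitored via TNB absorbance. Enzyme dispensed at 20 nM; compound exposure 15 min at room temperature before reaction start.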
A number is an active result; i = inactive; ? = inconclusive; nt = no result shown; + = active, no number; [ ] = remark or other dose. The list is not random: actives were taken first. Their share in the collection is about 12%.

SMILES	Cycloheximide cs	Shiga toxin inh	FMDV inh	Sm TGR inh
COC(=O)C1CCN(Cc2ccc3c(c2)CN(C(=O)c2cc(C4CC4)on2)CCO3)CC1	nt	nt	i	nt
Cc1nc2cc(NC(=O)C3COc4ccccc4O3)ccc2s1 (stereo not given)	60.6	54.2	i	i
COC(=O)c1cccc(NC(=O)Nc2ccc(Cl)c(Cl)c2)c1	38.2	58.6	i	i
S=C(N/N=C/c1ccccc1)N1CCOCC1	40	57	i	i
Clc1ccc2oc(-c3ccccc3)cc(=NCCCN3CCOCC3)c2c1	25	93	i	i
Nc1ccccc1SC1CC(=O)N(c2ccc3c(c2)OCCO3)C1=O (stereo not given)	38.5	69.0	i	i
CC(C)CCNC(=O)c1ccc2c(c1)NC(=O)C(CS(=O)(=O)Cc1cccc(Br)c1)N2 (stereo not given)	nt	nt	i	50µM
O=C1CC(NCc2ccco2)C(=O)N1CCc1ccccc1 (stereo not given)	i	i	i	i
O=c1c(-c2ccccc2)nc2cnc(Nc3ccccc3)nc2n1Cc1cccs1	nt	nt	i	nt
O=C1CC(N2CCN(c3ccc(O)cc3)CC2)C(=O)N1Cc1cccs1 (stereo not given)	i	i	i	50.1µM
CC(C)Sc1nnc(NC(=O)C2CC2)s1	35	+	i	i
O=c1oc2c(-c3ccc([N+](=O)[O-])cc3)cc(O)cc2s1	15	i	i	i
O=C(/C=C/c1ccccc1)N1CCN(Cc2cc(=O)n3nc(-c4ccccc4)sc3n2)CC1	nt	nt	i	i
CCOCCc1nn2c(=O)cc(COC(=O)c3ccccc3NC(=O)C3CCCCC3)nc2s1	nt	nt	?	i
COc1cccc(-c2ncc3ccccn23)c1	36	71	i	i
Cc1ccc(NC(=O)CN2C(=O)N/C(=C/c3cccn3-c3ccc(C(=O)O)cc3)C2=O)cc1	i	i	i	?
CCc1ccc(S(=O)(=O)/N=C2/C=C(Sc3ncn[nH]3)C(=O)c3ccccc32)cc1	19	49	32µM	0.32µM
Cc1ccc(C(=O)N/C(=C/C=C\c2ccccc2)C(=O)NCc2ccco2)cc1	17.3	i	i	?
Cc1ccc(C(C[N+](=O)[O-])c2c(N)n(C)c(=O)n(C)c2=O)cc1 (stereo not given)	i	i	i	i
c1ccc2nc(N3CCOCC3)c(N3CCOCC3)nc2c1	i	i	i	i
Cc1ccc(CN2CCC(Oc3ccc(C(=O)NCc4ccccn4)cc3)CC2)o1	i	i	i	i
O=C(Nc1ncc(Cc2cccc(Cl)c2)s1)C1CCCO1 (stereo not given)	69.1	115.8	i	i
Cc1ccc(-c2nnc(SCc3ccc(C#N)cc3)n2Cc2ccco2)cc1	i	i	i	i
Cc1[nH]c2ccccc2c1C(=O)CSc1ccc(F)cc1	23	i	i	i
CNc1ncc(C(=O)c2ccccc2)s1	40.7	69.7	i	i
SMILES	Cycloheximide cs	Shiga toxin inh	FMDV inh	Sm TGR inh
COc1ccc([C@H]2/C=C\CN(Cc3ccc(N(C)C)cc3)[C@@H](C)C(=O)N2Cc2ccc(F)cc2)cc1	nt	nt	i	nt
COc1ccc(-c2ncc3ccccn23)cc1	41	145	i	i
CCN(CC)C(=O)c1ccc2c(c1)N(Cc1c(F)cccc1Cl)C(=O)c1ccccc1S2	nt	nt	i	i
CCN(CC)CCCNC(=O)CSc1c2c(nc3cc(Cl)ccc13)CCCC2	i	i	31.6µM	?
COc1ccccc1NC(=O)Cn1c(=O)n(CC(=O)NCc2ccccc2Cl)c(=O)c2sccc21	nt	nt	i	i
O=C(Cn1nnc(-c2ccccc2)n1)NCc1cccs1	i	i	i	i
CCCCN(C)Cc1c(C(=O)N2CCc3ccccc3C2)nc2ccc(Cl)cn12	i	i	i	45µM
CC(C)[C@H](NC(=O)OC(C)(C)C)c1nnc(S(=O)(=O)Cc2c(F)cccc2Cl)o1	34	i	35µM	1µM
CCN(Cc1ccccc1)C(=O)C(CC(C)C)NS(=O)(=O)c1ccc2c(c1)CCN2C(C)=O (stereo not given)	nt	nt	i	i
NC(=O)Cn1c(=O)n(-c2ccc(F)c(Cl)c2)c(=O)c2sc3ccccc3c21	nt	nt	i	i
Cc1ccc(NC(=O)c2cccnc2)cc1C	19.1	nt	i	i
Cc1ccc(CNC(=O)C(=O)NCC(c2ccc3c(c2)OCO3)N2CCOCC2)cc1 (stereo not given)	nt	nt	i	i
COc1ccc(-c2noc(-c3ccc(NCc4ccc(C)cc4)c([N+](=O)[O-])c3)n2)cc1OC	nt	nt	i	i
Cc1ccc(Cl)cc1N1CCN(S(=O)(=O)c2cn(C)c(C)n2)CC1	nt	nt	i	i
O=C(Nc1cccnc1Cl)c1cc(-c2ccc(O)cc2)on1	25	73	i	i
CC1Sc2ccc(S(=O)(=O)CCC(=O)N3CCN(c4cccc(Cl)c4)CC3)cc2NC1=O (stereo not given)	i	i	25.1µM	i
C(=N\Nc1ccc2ccccc2n1)/c1ccc2c(c1)OCCO2	i	i	?	i
O=C(CCc1nnc(-c2ccccc2)o1)c1ccc(Cl)cc1	i	i	i	i
FC(F)(F)c1ccc(-n2cnc3ccccc32)nc1	33	46	i	i
CC(=O)OCC(=O)Nc1ccc(N=Nc2ccccc2)cc1	38	i	i	i
CCS(=O)(=O)c1ncc(Cl)c(C(=O)N(Cc2ccccc2)c2ccc(OC)cc2)n1	nt	nt	11.2µM	39.8µM
O=[N+]([O-])c1ccc(-[n+]2c(-c3ccccc3)cc(-c3ccccc3)cc2-c2ccccc2)cc1	i	nt	i	i
O=C(Nc1ccc2c(c1)CCC2)c1ccccc1Br	33.5	62.8	i	i
O=C(Nc1cccc(C(F)(F)F)c1)N1CC2CCCN2c2ccccc21 (stereo not given)	nt	nt	i	i
Cc1cccc(C)c1NC(=O)CNC(=O)C1COc2ccccc2O1 (stereo not given)	nt	nt	i	i
SMILES	Cycloheximide cs	Shiga toxin inh	FMDV inh	Sm TGR inh
CC(C)(C)C(=O)Oc1cccc(Nc2ncnc3ccccc23)c1	9.6	i	i	i
CCOC(=O)c1ccc(NC(=O)Cn2nnc(-c3ccc(C(F)(F)F)cc3)n2)cc1	nt	nt	i	i
O=C(NCc1c(F)cccc1F)c1cc(COc2c(F)cccc2F)on1	26.3	96.5	i	i
CCCCOC(=O)c1ccc(NC(=O)c2cc(Cl)c(Cl)cc2C(=O)O)cc1	32	66	i	?
CCOc1ccc(C(C(=O)NC2CCCC2)N(CCCO)C(=O)c2ccc(-c3ccccc3)[nH]2)cc1 (stereo not given)	i	60	i	?
Cc1ccc(OCc2cc(C(=O)N3CCN(C4CCCC4)CC3)no2)cc1C	42	53	i	?
CCN1CCc2c(sc(NC(=S)NC(=O)c3ccco3)c2C(N)=O)C1	13.9	i	i	i
O=C1/C(=C/C=C/c2ccco2)SC(=S)N1c1ccc(O)cc1	i	i	i	4.47µM
COc1ccc(C2=NO[C@@H]3C(=O)N(C4CCCCC4)C(=O)[C@H]23)cc1OC	i	i	?	i
Cc1ccc(-n2nc(C(=O)Nc3cccc(C#N)c3)c3c4ccccc4n(C)c3c2=O)cc1	nt	nt	i	i

High-throughput results from PubChem BioAssay.
